Measured values from the supplement of paper PMC10515830.
Where a name gives a salt, the structure may show the parent alone.

Key:
Details in all cases: 10 µM; exposure time 6 h
[1] = test system: Danio rerio larvae (5 dpf); assay: difference in excitability vs DMSO (percentage points); higher = more excitable than DMSO
Outline: (§1)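 In 96-well plates, 48 wild-type zebrafish larvae aged 5 dpf per compound received 100 µL egg water with library compound at 10 µM final for 6 h. Three hours into this, a 3-h programme of moving lines and 100 ms, 400Hz tones ran at 28.5 ℃ while plates were photographed every 6 s. Z-LaP Tracker scored the behaviours, and each is given as the compound mean minus the vehicle control mean in percentage points.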

[2] = test system: Danio rerio larvae (5 dpf); assay: difference in startle response vs DMSO (percentage points); higher = stronger startle than DMSO
Outline: as §1

[3] = test system: Danio rerio larvae (5 dpf); assay: difference in activity during first hour vs DMSO (percentage points); higher = more activity than DMSO
Outline: as §1

[4] = test system: Danio rerio larvae (5 dpf); assay: difference in habituation to acoustic stimuli vs DMSO (percentage points); higher = more habituation than DMSO
Outline: as §1

[5] = test system: Danio rerio larvae (5 dpf); assay: difference in combined optomotor response to red, green and blue moving lines vs DMSO (percentage points); higher = stronger optomotor response than DMSO
Outline: as §1

SMILES | difference in excitability [1] | difference in startle response [2] | difference in activity during first hour [3] | difference in habituation to acoustic stimuli [4] | difference [5]
CC#CC(=O)N1CCC[C@H]1c1nc(-c2ccc(C(=O)Nc3ccccn3)cc2)c2c(N)nccn12 [Acalabrutinib] | 2.39 | 12.9 | 10.5 | 5 | -2.56
N#C[C@@H]1C[C@@H]2C[C@@H]2N1C(=O)[C@@H](N)C12CC3CC(CC(O)(C3)C1)C2 [Saxagliptin (hydrochloride)] | 4.61 | -1.75 | 11.5 | 5.75 | 2.16
C[C@H]1COc2c(N3CCN(C)CC3)c(F)cc3c(=O)c(C(=O)O)cn1c23 [Levofloxacin] | -4.09 | 1.07 | 16.5 | 2.74 | 4.84
C[C@]12CCC3=C4CCC(=O)C=C4CC[C@H]3[C@@H]1CC[C@@]2(O)CC#N [Dienogest] | 6.14 | -3.1 | 11.2 | 4.78 | 1.22
C[C@@H](c1ncncc1F)[C@](O)(Cn1cncn1)c1ccc(F)cc1F [Voriconazole] | 4.54 | 3.6 | -18.9 | 3.51 | 5.07
CCc1c(Cl)c(O)c(Cl)c(O)c1C(=O)O[C@H]1[C@H](O)[C@H](OC)[C@H](OCC2=CC=CC[C@H](O)C(C)=C[C@H](CC)[C@@H](O[C@@H]3OC(C)(C)C(OC(=O)C(C)C)[C@H](O)[C@@H]3O)C(C)=CC(C)=CC[C@@H]([C@@H](C)O)OC2=O)O[C@@H]1C (stereo not given in full) [Fidaxomycin] | 1.12 | 8.11 | 12.6 | 4.21 | 4.75
O=C(O)Cc1ccccc1Nc1c(Cl)cccc1Cl [Diclofenac (sodium salt)] | 17.2 | -1.39 | 2.16 | -5.15 | 2.67
Clc1ccc(CCC(Cn2ccnc2)Sc2c(Cl)cccc2Cl)cc1 (stereo not given) [Butoconazole (nitrate)] | 9.05 | -10.1 | -20.7 | -10.8 | -16.7
N[C@@H](CC(=O)N1CCn2c(nnc2C(F)(F)F)C1)Cc1cc(F)c(F)cc1F [(-)-Sitagliptin (phosphate)] | 10.7 | -0.289 | -10.7 | -3.48 | -5.35
Cc1ccnc2c1NC(=O)c1cccnc1N2C1CC1 [Nevirapine] | 0.772 | 3.61 | -2.89 | -2.11 | -3.5
CN(C)c1cc(NC(=O)CNC(C)(C)C)c(O)c2c1C[C@H]1C[C@H]3[C@H](N(C)C)C(O)=C(C(N)=O)C(=O)[C@@]3(O)C(O)=C1C2=O [Tigecycline] | 18.8 | 1.45 | -22.5 | -5.95 | -3.12
CN1CCN(C2=Nc3cc(Cl)ccc3Nc3ccccc32)CC1 [Clozapine] | 9.35 | -11.3 | 37.7 | -6.72 | 5.08
CCCc1nc(C(C)(C)O)c(C(=O)OCc2oc(=O)oc2C)n1Cc1ccc(-c2ccccc2-c2nnn[nH]2)cc1 [Olmesartan Medoxomil] | -0.702 | -2.51 | 0.837 | -4.7 | 0.0218
CN(C)c1ccc(O)c2c1C[C@H]1C[C@H]3[C@H](N(C)C)C(O)=C(C(N)=O)C(=O)[C@@]3(O)C(O)=C1C2=O [Minocycline (hydrochloride hydrate)] | 3.95 | -2.06 | 13.3 | 8.03 | -2.24
NCCCCCC(=O)O [6-Aminocaproic Acid] | 8.15 | -0.142 | 5.22 | 0.269 | 3.43
Nc1nc(CC(=O)Nc2ccc(CCNC[C@H](O)c3ccccc3)cc2)cs1 [Mirabegron] | 15.7 | -0.811 | 3.64 | -4.56 | 3.08
CCCCNc1ccc(C(=O)OCCOCCOCCOCCOCCOCCOCCOCCOCCOC)cc1 [Benzonatate] | 6.12 | 1.4 | -1.8 | 6.2 | -0.0866
CN/C(=N\CCSCc1nc[nH]c1C)NC#N [Cimetidine] | -1.49 | 2.86 | 11.1 | 4.18 | 8.46
CCN(CC)C(=O)/C(C#N)=C/c1cc(O)c(O)c([N+](=O)[O-])c1 [Entacapone] | 5.12 | -3.47 | 4.7 | 3.38 | 3.62
NC1=NCC2c3ccccc3Cc3ccccc3N12 (stereo not given) [Epinastine (hydrochloride)] | 13 | -2.41 | 14.1 | 4.49 | 7.56
OC[C@H]1NC[C@H](O)[C@@H](O)[C@H]1O [1-Deoxygalactonojirimycin (hydrochloride)] | 1.33 | 1.49 | 16.8 | 3.98 | 3.06
O=C(O)P(=O)(O)O [Foscarnet (sodium salt)] | -6.03 | 6.15 | 20.9 | -1.07 | 4.77
CC(=O)OCC[N+](C)(C)C [Acetylcholine (chloride)] | 5.65 | 0.34 | -8.36 | 2.23 | -4.37
